Results filed as inconclusive are left out. Activity calls are given as the source filed them. Calls follow the shape of the full dose curve.
Target: Nucleoprotein (Lymphocytic choriomeningitis virus (strain Armstrong)) (UniProt P09992)
Experiment: qHTS for Inhibitors of the Functional Ribonucleoprotein Complex (vRNP) of Lymphocytic Choriomeningitis Arenaviruses (LCMV): LCMV Primary Screen - GLuc reporter signal (AID 1347086); also: nearly all actives have a fitted effect of over 70% in size
Conditions: LCMV minigenome vRNP cell assay, Gaussia luciferase reporter; series mostly up to 57.5 µM; activity change, negative = inhibition: at the top concentration
% is scaled to controls: 0 for no effect and ±100 for the full control effect; potency is read from the fitted curve at half-maximal effect.

Nucleoprotein (Lymphocytic choriomeningitis virus (strain Armstrong)), sequence (P09992 whole entry, looked up): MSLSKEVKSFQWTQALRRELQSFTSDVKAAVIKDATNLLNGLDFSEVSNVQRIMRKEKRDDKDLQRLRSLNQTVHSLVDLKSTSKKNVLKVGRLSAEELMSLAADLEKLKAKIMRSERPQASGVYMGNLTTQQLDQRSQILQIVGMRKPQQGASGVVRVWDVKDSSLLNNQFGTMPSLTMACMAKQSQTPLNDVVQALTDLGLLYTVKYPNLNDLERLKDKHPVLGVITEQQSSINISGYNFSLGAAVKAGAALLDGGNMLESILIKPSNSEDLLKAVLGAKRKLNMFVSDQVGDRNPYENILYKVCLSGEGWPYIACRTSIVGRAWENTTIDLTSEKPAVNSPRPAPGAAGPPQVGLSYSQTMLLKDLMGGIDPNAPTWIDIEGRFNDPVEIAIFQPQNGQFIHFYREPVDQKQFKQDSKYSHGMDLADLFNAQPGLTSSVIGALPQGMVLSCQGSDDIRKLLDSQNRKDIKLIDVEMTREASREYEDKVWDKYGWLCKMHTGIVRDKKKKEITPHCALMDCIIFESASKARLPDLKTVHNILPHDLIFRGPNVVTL

SMILES	activity change, negative = inhibition	Potency
CCOC(=O)[C@H](CCc1ccccc1)N[C@@H](C)C(=O)N1CCCC1C(=O)O (some centres not stated)	24.3% (inactive)	
OCCNC1CCCc2c1[nH]c1ccc(-c3ccccc3)cc21 (configuration not stated)	-0.416% (inactive)	
O=C(CCCCO)CCCCCCCC[C@H]1N[C@H](CO)[C@H](O)[C@@H]1O[C@@H]1O[C@H](CO)[C@@H](O)[C@H](O)[C@H]1O	-5.97% (inactive)	
Nc1nc(Cl)nc2c1ncn2[C@@H]1O[C@H](CO)C(O)[C@H]1O (some centres not stated)	-75.7% (inactive)	
O=c1c(O)c(-c2cc(O)c(O)c(O)c2)oc2cc(O)ccc12	8.27% (inactive)	
COc1cc(CCc2cc(NC(=O)c3ccc(N4C[C@@H](C)N[C@@H](C)C4)cc3)n[nH]2)cc(OC)c1	-10.7% (inactive)	
COc1cc(C(=O)OC2CC3CCC2(C)C3(C)C)ccc1OC(C)=O (configuration not stated)	6.36% (inactive)	
CC1(C)CC[C@]2(C(=O)O)[C@H](O)C[C@]3(C)C(=CCC4[C@@]5(C)C[C@H](O)[C@H](O)[C@@](C)(CO)C5CC[C@]43C)[C@@H]2C1 (some centres not stated)	3.59% (inactive)	
COc1ccc2cc1Oc1ccc(cc1)CC1c3cc(c(OC)cc3CCN1C)Oc1c(OC)c(OC)c(OC)c3c1C(C2)N(C)CC3 (configuration not stated)	7.27% [at 24.7 µM] (inactive)	
CC1CC[C@@]2(OC1)O[C@H]1CC3[C@@H]4C[C@@H](O)[C@@]5(O)C[C@@H](O)[C@H](O)C[C@]5(C)[C@H]4CC[C@]3(C)[C@H]1[C@@H]2C (some centres not stated)	6.62% (inactive)	
CC(C)=CCCC(C)CC=O (configuration not stated)	11.4% [at 115 µM] (inactive)	
COC(=O)c1ccccc1-n1c(C)nc2ccccc2c1=O	8.71% (inactive)	
CCCCCCCCCCCCC(=O)CCCCC(=O)O	15.5% (inactive)	
COc1cc2ccc(=O)oc2c(O)c1O	4.12% (inactive)	
CN[C@H]1[C@@H](O)[C@@H]2O[C@@H]3O[C@H](C)CC(=O)[C@]3(O)O[C@@H]2[C@@H](NC)[C@H]1O		1.72 µM (active)
Cc1[nH]c(C=C2C(=O)Nc3ccc(S(=O)(=O)Cc4c(Cl)cccc4Cl)cc32)c(C)c1C(=O)N1CCC[C@H]1CN1CCCC1	26.1% (inactive)	
C=O	-5.07% [at 115 µM] (inactive)	
CC(C)CC(=O)OC(C)(C)[C@@H]1Cc2c(ccc3ccc(=O)oc23)O1	20% (inactive)	
C=C1CCC2C(C)(C)[C@@H](O)CC[C@@]2(C)[C@@H]1COc1ccc2ccc(=O)oc2c1 (some centres not stated)	-18.3% (inactive)	
O=C(/C=C/c1ccccc1)OCCc1ccccc1	33.6% [at 115 µM] (inactive)	
C[C@H](NCc1ccc2c(c1)nc(NC(=O)c1ccc(-c3cn[nH]c3)s1)n2CCc1ccccc1)C(C)(C)C		17.2 µM (active)
CC[C@H](C)/C=C(C)/C=C/C1=CC2=CC(=O)[C@]3(C)OC(=O)[C@@H](C(C)=O)[C@@H]3C2=CO1	-0.397% (inactive)	

Source: PubChem BioAssay (NCATS)
